Screening data from PubChem.
Jurkat NFkB inh: inhibitors of induced NF-kB luciferase reporter, primary screen, TCR NF-kB activation inhibitor project, cell-based, luminescence, uHTS; Jurkat, PMA/ionomycin-induced NF-kB luciferase reporter; inhibition, % at 4 µM; 330,000 compounds, 0.53% hits; AID 435003, 2010; in the data active means inhibition above about 50%
Mdm2-MdmX inh: inhibitors of human Mdm2-MdmX association, primary screen, cell-based, luminescence, split luciferase, SaOS-2, uHTS; Protein Mdm4 (Homo sapiens) + E3 ubiquitin-protein ligase Mdm2 (Homo sapiens), …; SaOS-2 split-luciferase Mdm2/MdmX complementation; inhibition, % at 8 µM; 330,000 compounds, 3% hits;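 active means inhibition of at least 50% at 8 µM in the primary screen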
Target sequence (O15151 whole entry, looked up): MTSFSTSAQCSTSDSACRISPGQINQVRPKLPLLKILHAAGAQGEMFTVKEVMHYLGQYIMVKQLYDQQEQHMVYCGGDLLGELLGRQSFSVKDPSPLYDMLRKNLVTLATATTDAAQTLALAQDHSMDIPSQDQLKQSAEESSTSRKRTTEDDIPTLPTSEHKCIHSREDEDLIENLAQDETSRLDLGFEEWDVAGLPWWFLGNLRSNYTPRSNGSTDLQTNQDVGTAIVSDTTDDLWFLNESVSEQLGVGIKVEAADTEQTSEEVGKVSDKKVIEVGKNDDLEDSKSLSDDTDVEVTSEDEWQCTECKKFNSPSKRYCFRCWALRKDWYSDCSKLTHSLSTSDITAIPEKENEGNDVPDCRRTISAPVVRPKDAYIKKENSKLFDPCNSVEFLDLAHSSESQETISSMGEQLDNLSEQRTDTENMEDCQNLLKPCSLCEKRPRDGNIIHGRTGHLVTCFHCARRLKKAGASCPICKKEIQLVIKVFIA
Target sequence (Q00987 whole entry, looked up): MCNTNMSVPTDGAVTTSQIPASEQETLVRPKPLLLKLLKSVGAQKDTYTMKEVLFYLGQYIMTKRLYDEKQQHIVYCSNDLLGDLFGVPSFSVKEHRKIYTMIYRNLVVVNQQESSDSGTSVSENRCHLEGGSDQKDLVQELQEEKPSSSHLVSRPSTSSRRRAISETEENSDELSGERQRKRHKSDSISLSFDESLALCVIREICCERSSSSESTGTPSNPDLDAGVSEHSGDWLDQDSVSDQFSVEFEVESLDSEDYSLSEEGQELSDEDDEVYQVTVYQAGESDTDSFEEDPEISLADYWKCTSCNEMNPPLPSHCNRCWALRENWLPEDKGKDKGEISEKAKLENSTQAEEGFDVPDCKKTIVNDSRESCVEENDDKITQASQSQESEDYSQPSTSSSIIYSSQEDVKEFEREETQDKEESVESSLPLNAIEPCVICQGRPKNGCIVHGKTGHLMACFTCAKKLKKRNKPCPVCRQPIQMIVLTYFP
697 NFkB inh: inhibitors of PMA/ionomycin-induced NF-kB reporter, 697 cells, primary screen, B-cell NF-kB inhibitor project, cell-based, luminescence, uHTS. 697 B-cell NF-kB luciferase reporter, 16 h. inhibition, % at 4 µM. 330,000 compounds, 0.33% hits; in the data active means inhibition above about 35%
Shn3 3UTR inh: reduction of Shn3 3'UTR firefly luciferase signal, primary screen, Schnurri-3 inhibitor project, cell-based, Clone20 osteoblasts, set 2; 360,000 compounds, 0.52% hits; Clone20 osteoblast Shn3 3'UTR firefly luciferase, 24 h; AID 588674, 2011; inhibition, % at 12.5 µM;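 active means mean inhibition of at least 75% with every replicate also reaching 75%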
Gli-Sufu antag: Gli-Sufu pathway antagonists, primary screen, luciferase luminescence, Sufu-KO-LIGHT cells, uHTS | Sufu-KO-LIGHT fibroblasts, Gli luciferase reporter luminescence | inhibition, % at 5 µM | 340,000 compounds, 0.74% hits | AID 588413, 2011;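 active means inhibition above about 55%, limit read from the data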
Jurkat NFkB conf: PMA/ionomycin-induced NF-kB reporter inhibitors, Jurkat retest, confirmation, T-cell NF-kB inhibitor project, cell-based, luminescence, single concentration | shares compounds with Jurkat NFkB inh | Jurkat NF-kB luciferase, 16 h | inhibition, % at 4 µM | 2,700 compounds, 27% hits;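 active means inhibition reaching about 45% at 4 µM in either replicate, limit read from the data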
Of the large screens only hits and unclear results are named; the others gave an inactive call (follow-up assays come after a bar, where shown). In the library only some 3.8% were active in any assay of this set; here they are far more common.

CC(NC(=O)CN1c2cccc3cccc(c23)S1(=O)=O)c1ccc(S(N)(=O)=O)cc1 (centres undefined)	none
Cc1ccc(N=C/C(C(=O)C(F)(F)F)=C(\O)c2ccco2)cc1Cl	none | Jurkat NFkB conf inactive
COc1ccc(CNC(=O)COC(=O)/C=C/c2cccc(Br)c2)cc1OC	none
CCOc1cc(C(=O)OCC(=O)Nc2cccc(S(=O)(=O)NC3=NCCCCC3)c2)cc(OCC)c1OCC	none
Cc1cccc(OCC(=O)NCc2ccccc2)c1	none
Cc1nnc(Cn2cnc3c2c(=O)n(C)c(=O)n3C)o1	none
N/C(=N\OC(=O)c1ccccc1)c1ccccn1	none
O=C(CN(c1cccc([N+](=O)[O-])c1)S(=O)(=O)c1ccccc1)NCc1cccnc1	none
C/C(CC(=O)Nc1ccc(F)cc1F)=N\NC(=O)C(=O)N1CCCCC1	none (no result: Shn3 3UTR inh, Gli-Sufu antag)
N/C(=N\OC(=O)c1ccccc1Cl)c1ccccc1	none | Jurkat NFkB conf inactive
Cc1nc(OCc2ccccc2)c2ccccc2n1	none
c1ccc(-c2csc3ncnc(NCCCN4CCOCC4)c23)cc1	none
CC1=C(C(=O)N2CCCC(N3CCN(c4ccccc4F)CC3)C2)OCCO1 (centres undefined)	none
Cc1ccc2sc(-c3ccc(NC(=O)/C=C\C(=O)O)cc3)nc2c1	none
COc1ccc(C(=O)N2CCN(c3ncnc4c(-c5ccccc5)nsc34)CC2)cc1	none (no result: Jurkat NFkB inh, Mdm2-MdmX inh, 697 NFkB inh)
O=[N+]([O-])c1ccc(N/N=C/c2ccccc2O)cc1	Jurkat NFkB inh 61 | Jurkat NFkB conf inactive
Cc1nc(N2CCCCCC2)c2ccccc2n1	none
CC(C)NC(=O)c1ccc(-c2ccc(F)c(F)c2)c2ccoc12	none (no result: Jurkat NFkB inh, Mdm2-MdmX inh, 697 NFkB inh, Gli-Sufu antag)
Cc1cccc(N2CCCC2=Nc2ccc(Br)cc2C#N)c1	Jurkat NFkB inh 62 | Jurkat NFkB conf inactive
O=C(/C=C/c1ccc2c(c1)OCO2)Nc1nc2ccccc2s1	none | Jurkat NFkB conf inactive
NC(=S)N=Nc1c(O)n(Cc2ccc(Br)cc2)c2ccccc12	Jurkat NFkB inh 60 | Jurkat NFkB conf inactive
Cc1ccc2nc(NCC(=O)O)nc(-c3ccccc3)c2c1	none
O=C(CCc1ccc(S(=O)(=O)N2CCOCC2)cc1)Nc1ccc(F)cc1[N+](=O)[O-]	none
Cc1ccc(S(=O)(=O)N2CCCCC2CCNC(=O)C(=O)NCc2ccccc2)cc1 (centres undefined)	Jurkat NFkB inh 63 | Jurkat NFkB conf inactive
Cc1ccc(OCCCC(=O)Nc2nc3ccccc3[nH]2)cc1	none
O=C1NC(=S)SC1=Cc1ccc2c(c1)OCO2	none (no result: Jurkat NFkB inh, Mdm2-MdmX inh, 697 NFkB inh)
COc1ccc(NC2CCCN(C(=O)COc3ccc(C(C)=O)cc3)C2)cc1 (centres undefined)	none (no result: Jurkat NFkB inh, Mdm2-MdmX inh, 697 NFkB inh, Gli-Sufu antag)
CCN(CC)S(=O)(=O)c1ccc(NC(=O)c2ccc(CN3CCOCC3)cc2)cc1	Jurkat NFkB inh 58 | Jurkat NFkB conf 58
CCN(CC)c1ccc(N=Nc2nn(C)c(C)c2[N+](=O)[O-])cc1	none | Jurkat NFkB conf inactive
COc1ccccc1NC(=O)c1ccccc1NS(=O)(=O)c1cccs1	none
N#C/C(=N\Nc1ccccc1)C(N)=S	none (no result: Shn3 3UTR inh)
C/C(=N\N1CCN(Cc2ccccc2Cl)CC1)c1ccc([N+](=O)[O-])cc1	Jurkat NFkB inh 51 (no result: Shn3 3UTR inh) | Jurkat NFkB conf inactive
Cc1nn(C)c(C)c1CNC(=O)Nc1cccc(Cl)c1	none
CCOc1ccc(N(CC(=O)Nc2ccc(OC)cc2)C2=NC3CS(=O)(=O)CC3S2)cc1 (centres undefined)	none
COc1ccc(N=C2C(=Nc3ccc(OC)cc3)N(c3ccc(N(C)C)cc3)C(=S)N2c2ccc(OC)cc2)cc1	Jurkat NFkB inh 70 | Jurkat NFkB conf inactive
COc1ccccc1/C=C/C(=O)N1CCN(S(=O)(=O)c2cc(C)ccc2C)CC1	none
COc1ccc(OCC(=O)OCC(=O)c2ccc(OC)c(F)c2)cc1	none
COc1ccc(NS(=O)(=O)c2ccc(N3CCOCC3)c(NC(=O)c3ccccc3Cl)c2)cc1	none
Cc1ccccc1N1CCN(C(=O)c2cc(C3CC3)nn2-c2ccccc2)CC1	none
O=C(Nc1ccc(N2CCOCC2)cc1)c1ccc(Cl)c(S(=O)(=O)N2CCCCC2)c1	Jurkat NFkB inh 51 | Jurkat NFkB conf 57
O=C(COC(=O)c1cccc(Br)c1)NC1CCCCCCC1	none (no result: Jurkat NFkB inh, Mdm2-MdmX inh, 697 NFkB inh, Gli-Sufu antag)
COc1ccc(CN2CCN(Cc3c[nH]c4ccccc34)CC2)cc1OC	none (no result: Jurkat NFkB inh, Mdm2-MdmX inh, 697 NFkB inh, Gli-Sufu antag)
CCOC(=O)c1c(NC(=O)c2ccccc2)sc2c1CCc1ccccc1-2	none
O=C(Nc1ccc(N2CCCCC2)cc1)c1ccc(F)cc1	none | Jurkat NFkB conf inactive
CCOC(=O)N1CCN(C(=O)C2CCCN(Cc3nc(-c4ccc(Cl)cc4)oc3C)C2)CC1 (centres undefined)	Jurkat NFkB inh 59 | Jurkat NFkB conf 55
Cc1cc(NC(=O)COc2ccccc2C(N)=O)no1	none
COCCn1c(C)cc(C(=O)CSc2nc3ccccc3o2)c1C	none
O=[N+]([O-])c1ccccc1OCc1nc(-c2cccs2)no1	none | Jurkat NFkB conf inactive
CNC(=O)NC(=O)C(C)OC(=O)c1oc2ccccc2c1CSc1ccc(Cl)cc1 (centres undefined)	none
O=C(Nc1ccc2c(c1)CCC2)c1ccccc1	none | Jurkat NFkB conf inactive
Cc1cccc(NC(=S)N/N=C/c2cccc(O)c2)c1C	Jurkat NFkB inh 62 | Jurkat NFkB conf inactive
CC(C)CCN1C(=O)c2ccc(C(=O)Nc3ccccn3)cc2C1=O	none
CCCCC1CCC(C(=O)OC(C)C(=O)Nc2ccc(NC(C)=O)cc2)CC1 (centres undefined)	none
COc1ccc(OC)c(CCNC(=O)Cn2nc(C)c3c(C)n(-c4ccc(C)cc4)nc3c2=O)c1	Jurkat NFkB inh 56 | Jurkat NFkB conf 66
O=C(Nc1ccc(S(=O)(=O)N2CCCCC2)cc1)c1ccc(CN2CCOCC2)cc1	Jurkat NFkB inh 62 | Jurkat NFkB conf 61
CN(C)c1ccc(N=Nc2ccc(S(N)(=O)=O)cc2)cc1	none | Jurkat NFkB conf inactive
Cc1cc2c(SCC(=O)NCC3CCCO3)ncnc2s1 (centres undefined)	none
c1ccc(-c2nc(-c3ccncc3)no2)cc1	none
O=C(OCC(O)C(O)C(O)C(SCc1ccccc1)SCc1ccccc1)c1ccccc1 (centres undefined)	none (no result: Jurkat NFkB inh, Mdm2-MdmX inh, 697 NFkB inh)
COc1cccc(N2CCN(C(=O)C3CCN(S(=O)(=O)c4ccc5c(c4)CC(C)N5C(C)=O)CC3)CC2)c1 (centres undefined)	none
CCCCn1c(N)c(N(CC)C(=O)c2cc3c(s2)CCCCC3)c(=O)[nH]c1=O	none
Cc1cc2ccccn2c1C(=O)c1ccc(Cl)c([N+](=O)[O-])c1	none
Cc1cccc(-c2nc(=S)c3c(o2)CCCC3)c1	none | Jurkat NFkB conf inactive
O=C(NCCSc1ccccc1)c1ccc(Br)cc1	none | Jurkat NFkB conf inactive
